The list is not random: actives were taken first. Their share in the collection is about 2.2%.
ANO1 activ – activators or potentiators of mouse TMEM16A chloride channel | HEK293 TMEM16A/YFP-H148Q/I152L, iodide quench fluorescence; stronger effect = lower value | B-score at 10 µM | Q8BHY3 | 340,000 tested, 0.3% active;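 active = fluorescence-ratio B-score plate-corrected deviation score at least 3 library SD below zero, with starting fluorescence score within 5 deviations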;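 also: channel opened by trigger with iodide after compound preincubation; score built on the fluorescence ratio of max minus min over baseline; more negative score means more quench and so TMEM16A activation or potentiation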
TLR4 MyD88 comp – inhibitors of human TLR4-MyD88 binding; O00206+Q99836; HeLa CL3-4 TLR4/MyD88 BLA complementation, FRET ratio; inhibition, % at 8.4 µM; 200,000 tested, 0.18% active; in the data active = inhibition above about 25%;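 also: 0% = vehicle and 100% = reference inhibitor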
Target sequence (O00206 whole entry, looked up): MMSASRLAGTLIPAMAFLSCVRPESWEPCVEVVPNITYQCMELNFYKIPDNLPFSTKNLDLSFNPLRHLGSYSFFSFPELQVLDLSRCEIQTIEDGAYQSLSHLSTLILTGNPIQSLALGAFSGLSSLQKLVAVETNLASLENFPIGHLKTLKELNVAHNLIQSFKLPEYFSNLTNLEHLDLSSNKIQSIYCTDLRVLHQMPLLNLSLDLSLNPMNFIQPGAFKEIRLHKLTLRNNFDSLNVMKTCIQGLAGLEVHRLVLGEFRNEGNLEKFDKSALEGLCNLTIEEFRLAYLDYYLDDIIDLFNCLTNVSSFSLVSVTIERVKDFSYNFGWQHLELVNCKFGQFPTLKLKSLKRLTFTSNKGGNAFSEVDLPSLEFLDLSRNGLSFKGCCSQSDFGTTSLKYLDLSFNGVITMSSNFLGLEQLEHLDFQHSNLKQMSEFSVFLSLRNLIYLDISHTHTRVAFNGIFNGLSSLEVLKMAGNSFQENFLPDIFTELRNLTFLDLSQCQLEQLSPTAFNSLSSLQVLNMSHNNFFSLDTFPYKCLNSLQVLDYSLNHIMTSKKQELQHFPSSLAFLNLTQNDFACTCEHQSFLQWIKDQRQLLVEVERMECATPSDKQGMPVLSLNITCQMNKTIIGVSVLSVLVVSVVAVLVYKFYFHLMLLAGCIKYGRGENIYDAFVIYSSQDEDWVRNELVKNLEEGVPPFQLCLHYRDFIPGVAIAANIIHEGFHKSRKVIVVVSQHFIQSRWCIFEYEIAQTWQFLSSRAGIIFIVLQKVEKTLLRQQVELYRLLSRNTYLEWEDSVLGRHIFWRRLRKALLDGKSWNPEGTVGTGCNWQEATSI
Target sequence (Q99836 whole entry, looked up): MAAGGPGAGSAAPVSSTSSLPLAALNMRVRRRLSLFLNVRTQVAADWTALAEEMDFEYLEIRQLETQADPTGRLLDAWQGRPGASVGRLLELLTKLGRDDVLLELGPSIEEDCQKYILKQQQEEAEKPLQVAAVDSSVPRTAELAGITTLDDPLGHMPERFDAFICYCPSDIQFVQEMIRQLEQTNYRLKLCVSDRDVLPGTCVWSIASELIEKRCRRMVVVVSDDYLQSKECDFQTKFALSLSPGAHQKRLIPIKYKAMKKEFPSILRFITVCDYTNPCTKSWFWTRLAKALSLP
ANO1 block – inhibitors of mouse TMEM16A calcium-activated chloride channel; Q8BHY3; HEK293 TMEM16A/YFP iodide influx fluorescence, ionomycin; normalized B-score (activity score, 25-100; higher = stronger inhibition) at 10 µM; 310,000 tested, 1.2% active; AID 588511;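 active = ratio plate-corrected score three or more library SD toward inhibition, starting fluorescence score within five deviations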;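 also: score derived from kinetic fluorescence span divided by baseline fluorescence per well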
TLR9-MyD88 inh – TLR9-MyD88 interaction inhibition | Q9NR96+Q99836 | CHO BLA complementation TLR9-MyD88, CCF4 FRET ratio | inhibition, % at 4.98 µM | 340,000 tested, 0.21% active;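 active = inhibition above the mean over all tested compounds plus 3 SD, cut at about 21% in these data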;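 also: 0% = DMSO only wells and 100% = clavulanate BLA inhibitor control wells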
GRK2 inh – human GRK2 inhibition via aptamer displacement; P25098; bead flow cytometry, FAM-aptamer displacement from GRK2; inhibition of aptamer binding, % at 10 µM; 330,000 tested, 0.59% active;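 active = inhibition of aptamer binding above 40%, roughly 3 SD of noise, on plates passing a quality check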;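 also: median bead fluorescence of bound FAM aptamer so fluorescent compounds give negative values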
NOD2-RIPK2 inh – NOD2-RIPK2 protein interaction inhibition | CHO BLA complementation NOD2-RIPK2, CCF4 ratio | 360,000 tested, 0.38% active | inhibition, % at 4.98 µM | O43353; in the data active = inhibition above about 21%;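 also: 0% = vehicle only and 100% = reference blocker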
GRK2 inh confirm – human GRK2 inhibition confirmation, cherry pick 1. shares compounds with GRK2 inh. bead-bound GRK2, FAM-aptamer displacement, flow cytometry. aptamer displacement, % at 10 µM. 2,000 tested, 4% active;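 active = aptamer displacement above 40%, near three times the noise of non-fluorescent compounds, on plates passing quality checks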;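 also: negative values mostly reflect intrinsic compound fluorescence rather than true enhancement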
FAM quench CP1 – aptamer fluorescence quenching in GRK2 counter-screen; fluorescence response (% of DMSO), % at 10 µM; shares compounds with GRK2 inh; 2,000 tested, under 10 active; Carboxyfluorescein RNA aptamer on beads, flow cytometry quenching; stronger effect = lower value;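 active = compounds that quench the bead-bound fluorescent RNA probe, cutting fluorescence to under half of the solvent control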;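 also: counterscreen run without GRK2 so only probe quenching by compound is measured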
GRK2 CP2 – confirmation of human GRK2 inhibitors binding RNA aptamer site. shares compounds with GRK2 inh. bead-bound GRK2, FAM-aptamer displacement, flow cytometry. inhibition of aptamer binding, % at 10 µM. 360 tested, under 10 active;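 active = inhibition of aptamer binding above 40%, about triple the noise seen with nonglowing compounds, on plates passing quality control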;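 also: negative values mostly come from compounds that fluoresce themselves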
FAM quench CP2 – aptamer fluorescence quenching in GRK2 counter-screen | 360 tested, under 10 active | fluorescence response vs DMSO, % at 10 µM | AID 588494 | shares compounds with GRK2 inh | carboxyfluorescein RNA aptamer beads, flow cytometry quenching; stronger effect = lower value;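 active = response vs DMSO under 50%, meaning signal dropped by over half, treated as fluorescence quencher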;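 also: labelled aptamer on streptavidin beads without GRK2 as a quench counter-screen; 100% = bead fluorescence of DMSO wells and lower means quenching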
Starred values were filed as active, the others as inactive; i = inactive; nt = no result given.

SMILES	ANO1 activ	TLR4 MyD88 comp	ANO1 block	TLR9-MyD88 inh	GRK2 inh	NOD2-RIPK2 inh	GRK2 inh confirm	FAM quench CP1	others
CCCCCCCCN1C(=O)[C@H](CC(=O)N2CCN(C(=O)C3CC3)CC2)C[C@@]2(C(=O)OCC)CCCC=C12	nt	nt	nt	nt	nt	1.2	nt	nt
COc1ccc(-c2nc3ccccn3c2NCc2ccc3c(c2)OCO3)cc1	i	2.9	i	12.7	0.0	0.7	nt	nt
O=C(Nc1ccccc1)OCC1COC(c2ccccc2)(c2ccccc2)O1 (centres undefined)	i	nt	nt	-10.1	nt	-1.2	nt	nt
Oc1ccccc1Nc1nc(NCc2ccco2)c2ccccc2n1	i	nt	i	-7.5	3.0	2.5	nt	nt
COc1ccc(OC)c(S(=O)(=O)N2CCN(c3c(C)cccc3C)CC2)c1	i	3.4	i	3.1	95.0*	0.6	-0.9	101.1
O=C(COC(=O)/C=C/c1cccc(F)c1)Nc1ncccn1	i	nt	i	-6.4	45.0*	-20.6	30.9	99.8
Cc1ccc(NC(=O)CNC(=O)C2CCCCC2)nc1	i	nt	i	5.1	63.0*	-8.0	-1.2	105.0
CC(C)(C)OC(=O)[C@H](Cc1ccccc1)NC(=O)c1[nH]cnc1C(=O)Nc1cccc(Cl)c1	i	nt	i	-9.3	0.0	-6.8	-1.7	97.6
COC(=O)CN1C(=O)C2(OCCCO2)c2cc(Br)ccc21	i	10.6	i	-10.3	99.0*	-6.1	-0.4	101.3
C=CCOC(=O)CSCC(NC(=O)OC(C)(C)C)C(=O)OCC (centres undefined)	i	11.6	i	-1.4	86.0*	9.6	0.7	104.5
O=C(CCOc1ccccc1)Nc1ccnn1C1CCN(C(=O)CCC(F)(F)F)CC1	i	nt	i	2.0	98.0*	-3.3	0.0	97.9
COc1ccc(Cl)cc1Nc1nnc(-c2ccncc2)s1	i	nt	i	6.2	55.0*	3.1	-11.0	102.9
CN(C(=O)c1cccc(C#N)c1)c1nnc(-c2ccncc2)s1	i	10.7	nt	-0.2	nt	-2.7	-0.1	106.7
Cc1cc(NS(=O)(=O)c2c(C(=O)N3CCOCC3)c(C)n(C)c2C)ccc1Br	i	nt	i	-3.3	45.0*	-1.3	-3.9	103.4
COCCNC(=O)c1c(N)n(-c2ccccc2)c2nc3ccccc3nc12	i	-9.8	i	2.8	35.0	10.6	0.3	103.1
Cc1cccc(NC(=O)CCCCCN2C(=O)[C@@H]3Cc4ccccc4CN3C2=O)c1	i	nt	i	-10.2	0.0	-16.2	-0.8	98.3
COc1cccc(C2=CC(c3ccc(C)cc3)n3ncnc3N2)c1 (centres undefined)	nt	15.4	i	nt	0.0	nt	nt	nt
O=C(OCc1nnc(-c2ccc(Cl)cc2)o1)c1ccc(O)cc1	i	-3.6	i	-0.3	3.0	-9.2	nt	nt
Cc1ccc(C)c(N2N=C(C(=O)N(CC(C)C)c3c(N)n(Cc4ccccc4)c(=O)[nH]c3=O)CCC2=O)c1	i	nt	i	1.4	1.0	1.3	0.2	103.8
COc1cccc(C(=O)N2CCC(N3CC(C)OC(C)C3)CC2)c1 (centres undefined)	i	-11.3	i	-3.5	3.0	2.1	nt	nt
CCOC(=O)c1ccc(NC(=O)[C@@H]2CCC(=O)N2C2OC(=O)c3c2ccc(OC)c3OC)cc1 (some centres undefined)	nt	nt	nt	nt	nt	-6.3	nt	nt
O=C(O)c1ccc(N2CCCC2=O)cc1	i	-10.0	i	-11.6	52.0*	-7.5	1.8	90.7
CN(C)C(=S)Oc1ccccc1-c1ccccc1OC(=S)N(C)C	i	nt	i	2.9	5.0	-1.4	nt	nt
COc1ccccc1-c1cc(C(F)(F)F)nc(S(=O)(=O)CCCC(=O)NCc2ccc(F)cc2)n1	i	9.0	i	2.0	48.0*	-5.7	-0.4	98.3	GRK2 CP2=-1.6;FAM quench CP2=101.0
O=C(O)C1Nc2ccc(OC(F)(F)F)cc2C2C=CCC12 (centres undefined)	nt	nt	i	nt	29.0	nt	nt	nt
SMILES	ANO1 activ	TLR4 MyD88 comp	ANO1 block	TLR9-MyD88 inh	GRK2 inh	NOD2-RIPK2 inh	GRK2 inh confirm	FAM quench CP1	others
O=C(CCC(=O)N1CCN(c2ccccc2F)CC1)N1CCN(c2ccccc2)CC1	i	nt	i	4.9	0.0	1.4	-1.6	98.6
COc1ccc(CN2C(=O)c3ccccc3C2=O)cc1C(=O)N(C)CC(=O)Nc1ccc(F)cc1	i	nt	nt	-1.9	1.0	-5.4	nt	nt
CCN(CC)CCCNC(=S)N(CCO)Cc1cc2cc3c(cc2[nH]c1=O)OCCO3	i	nt	i	6.6	0.0	1.3	nt	nt
CN(CC(=O)Nc1c(Cl)cccc1Cl)C(=O)CCc1nc2sc3c(c2c(=O)[nH]1)CCCC3	i	nt	i	8.8	0.0	6.5	-1.3	94.2
CCN1C(N(C)C)=NC[C@@H]1Cc1ccccc1	i	nt	i	-3.6	73.0*	-2.8	-0.6	103.8
CCCCCn1c(=O)[nH]c2cc(C(=O)N3CCN(Cc4ccc5c(c4)OCO5)CC3)ccc2c1=O	i	1.6	i	7.3	0.0	-6.3	nt	nt
CCCn1c(NC(=O)c2ccc([N+](=O)[O-])o2)nc2ccccc21	i	nt	i	-9.9	5.0	3.3	nt	nt
CCCN(C(=O)c1c(CC)noc1C)c1c(N)n(Cc2ccccc2)c(=O)[nH]c1=O	i	nt	i	9.1	1.0	-9.0	nt	nt
COc1cc(C(=O)NCc2nnc(SCC(=O)Nc3cc(C)on3)o2)cc(OC)c1OC	i	14.0	i	0.9	74.0*	-4.9	0.0	103.2
C[C@H](NC(=O)c1[nH]cnc1C(=O)Nc1cccc(Cl)c1)c1ccccc1	i	nt	nt	-7.6	1.0	-11.9	1.6	103.9
COc1ccc(NS(=O)(=O)c2ccc(NC(=O)c3ccc(CN4CCOCC4)cc3)cc2)cc1	i	7.5	i	-4.4	0.0	-12.9	nt	nt
COc1ccc(CC(=O)NCCN2CCOCC2)cc1	i	nt	i	4.0	32.0	10.7	3.3	100.6
CCOC(=O)c1c(NC(=O)C2CCCCC2C(=O)O)sc2c1CCCCC2 (centres undefined)	i	-17.9	i	-8.8	0.0	-0.4	nt	nt
Cc1ccc(-c2csc(NC(=O)CSc3nc(C)cc(=O)[nH]3)n2)cc1	nt	-2.1	i	nt	13.0	nt	nt	nt
C[C@@H](C(=O)Nc1ccc2ccccc2c1)[C@H]1C[C@]1(C)[C@H](NS(=O)(=O)c1ccccc1)c1ccccc1	nt	-0.2	i	nt	0.0	nt	nt	nt
